Experimental data from PubChem BioAssay AID1159580 (chemical genetic matrix, 2015).
Where “and” joins values, the source holds several entries; their conditions need not be identical. Identical values can stand only once. Out of some 5,500 compounds screened, about 2,000 (36%) were called active. Another 18% or so got no clear call; they are omitted. Rule as the data show it: active = normalized growth mostly below about 0.91 (no sharp cut-off); inconclusive = no clear call, values can overlap the other calls; inactive = mostly above about 0.92. Some of the results follow.

Experiment: chemical genetic growth profiling, strain panel (AID 1159580);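 also: tested at 20 µM; growth read once vehicle control cultures reached saturation at 30 °C; 1 = growth at the plate median or of vehicle wells; lower values mean less growth of the strain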
Conditions: S. cerevisiae deletion strains, growth OD

Measured: normalized growth

Cn1c(=O)c2c(ncn2C)n(C)c1=O
inactive: locus YAL013W, strain DEP1, stronger effect = lower value 0.997 | locus YAL021C, strain ccr4, stronger effect = lower value 1.01 | locus YAL026C, strain drs2, stronger effect = lower value 0.975 | locus YAL030W, strain snc1, stronger effect = lower value 0.97 | locus YAL040C, strain CLN3, stronger effect = lower value 1.02 | locus YBL061C, strain skt5, stronger effect = lower value 0.962 | locus YBR009C, strain hhf1, stronger effect = lower value 0.94 | locus YBR021W, strain FUR4, stronger effect = lower value 1.01 | locus YBR023C, strain chs3, stronger effect = lower value 0.978 | locus YBR171W, strain sec66, stronger effect = lower value 0.94 | locus YBR229C, strain ROT2, stronger effect = lower value 0.998 | locus YBR231C, strain swc5, stronger effect = lower value 0.989 | locus YBR279W, strain paf1, stronger effect = lower value 0.982 | locus YCL011C, strain gbp2, stronger effect = lower value 0.922 | locus YCL016C, strain dcc1, stronger effect = lower value 0.936 | locus YCL029C, strain bik1, stronger effect = lower value 1.02 | locus YCL061C, strain MRC1 (second series), stronger effect = lower value 1.01 | locus YCL061C, strain MRC1, stronger effect = lower value 0.98 | locus YCL069W, strain vba3, stronger effect = lower value 0.973 | locus YCR088W, strain abp1, stronger effect = lower value 0.983 | locus YDL005C, strain med2, stronger effect = lower value 0.99 | locus YDL035C, strain GPR1, stronger effect = lower value 1.02 | locus YDL040C, strain nat1, stronger effect = lower value 0.987 | locus YDL074C, strain BRE1, stronger effect = lower value 1.03 | locus YDL101C, strain DUN1, stronger effect = lower value 0.999 | locus YDL134C, strain PPH21, stronger effect = lower value 0.992 | locus YDL185W, strain tfp1, stronger effect = lower value 1.02 | locus YDL192W, strain arf1, stronger effect = lower value 1 | locus YDR001C, strain nth1, stronger effect = lower value 0.966 | locus YDR069C, strain doa4, stronger effect = lower value 0.961 | locus YDR101C, strain arx1, stronger effect = lower value 1.04 | locus YDR137W, strain rgp1, stronger effect = lower value 0.943 | locus YDR150W, strain NUM1, stronger effect = lower value 0.998 | locus YDR159W, strain sac3, stronger effect = lower value 0.961 | locus YDR162C, strain NBP2, stronger effect = lower value 0.998 | locus YDR195W, strain ref2 0.99 | locus YDR297W, strain sur2, stronger effect = lower value 0.98 | locus YDR318W, strain mcm21, stronger effect = lower value 0.99 | locus YDR334W, strain swr1, stronger effect = lower value 0.914 | locus YDR335W, strain msn5, stronger effect = lower value 0.969 | locus YDR363W, strain ESC2, stronger effect = lower value 0.985 | locus YDR388W, stronger effect = lower value 1 | locus YDR392W, strain spt3, stronger effect = lower value 0.942 | locus YDR502C, strain sam2, stronger effect = lower value 1.01 | locus YEL003W, strain gim4, stronger effect = lower value 0.979 | locus YEL037C, strain rad23, stronger effect = lower value 0.972 | locus YEL061C, strain CIN8 (second series), stronger effect = lower value 0.977 | locus YEL061C, strain CIN8, stronger effect = lower value 0.996 | locus YER002W, strain NOP16, stronger effect = lower value 1.01 | locus YER015W, strain faa2, stronger effect = lower value 0.971 | locus YER016W, strain bim1, stronger effect = lower value 0.948 | locus YER110C, stronger effect = lower value 1.01 | locus YER111C, strain swi4, stronger effect = lower value 0.949 | locus YER155C, strain BEM2 (second series), stronger effect = lower value 1 | locus YER155C, strain BEM2, stronger effect = lower value 0.994 | locus YER167W, strain BCK2, stronger effect = lower value 1 | locus YFR010W, strain ubp6, stronger effect = lower value 0.96 | locus YGL078C, strain dbp3, stronger effect = lower value 1.02 | locus YGL086W, strain mad1, stronger effect = lower value 1.01 | locus YGL167C, strain pmr1, stronger effect = lower value 0.945 | locus YGL173C, strain kem1, stronger effect = lower value 0.938 | locus YGL227W, strain vid30, stronger effect = lower value 0.97 | locus YGL240W, strain doc1, stronger effect = lower value 0.987 | locus YGL248W, strain PDE1, stronger effect = lower value 1 | locus YGL253W, strain hxk2, stronger effect = lower value 0.982 | locus YGR078C, strain PAC10, stronger effect = lower value 0.995 and 0.992 | locus YGR135W, strain pre9, stronger effect = lower value 0.999 | locus YGR229C, strain SMI1, stronger effect = lower value 0.995 | locus YGR252W, strain gcn5, stronger effect = lower value 1.01 | locus YHR013C, strain ard1, stronger effect = lower value 0.947 | locus YHR027C, strain rpn1, stronger effect = lower value 0.932 | locus YHR030C, strain SLT2, stronger effect = lower value 1 and 1.02 | locus YHR079C, strain IRE1 (second series), stronger effect = lower value 1.01 | locus YHR079C, strain IRE1, stronger effect = lower value 0.993 | locus YHR094C, strain hxt1, stronger effect = lower value 1.01 | locus YHR129C, strain ARP1, stronger effect = lower value 0.996 | locus YHR142W, strain chs7, stronger effect = lower value 0.899 | locus YHR200W, strain rpn10, stronger effect = lower value 1.02 | locus YIL066C, strain RNR3, stronger effect = lower value 1.01 | locus YIL073C, strain SPO22, stronger effect = lower value 1.04 | locus YIL125W, strain kgd1, stronger effect = lower value 1.01 | locus YIR030C, strain dcg1, stronger effect = lower value 0.999 | locus YJL092W, strain hpr5, stronger effect = lower value 0.956 | locus YJL095W, strain BCK1 (second series), stronger effect = lower value 0.967 | locus YJL095W, strain BCK1, stronger effect = lower value 0.985 and 1.04 | locus YJL115W, strain asf1, stronger effect = lower value 0.939 | locus YJL129C, strain trk1, stronger effect = lower value 0.95 | locus YJL134W, strain LCB3, stronger effect = lower value 1 | locus YJL154C, strain vps35, stronger effect = lower value 0.976 | locus YJL164C, strain tpk1, stronger effect = lower value 0.964 | locus YJL166W, strain qcr8, stronger effect = lower value 0.977 | locus YJL168C, strain set2, stronger effect = lower value 0.997 | locus YJL187C, strain SWE1 (second series), stronger effect = lower value 1.01 | locus YJL187C, strain SWE1, stronger effect = lower value 0.966
